{"source": "PubChem BioAssay (Tox21)", "note": "Values joined by “and” are separate entries in the source; they are usually repeats but may differ in a detail not shown here. Equal values may be shown once. Inconclusive results are not listed. Values without a mark were called inactive. Active and inactive are the calls of the source. Unless noted, calls come from the whole dose curve; as a rule, active = well fitted cell-killing curve with a large enough effect in the repeat runs; inconclusive = weak or mixed curves, or effect the other way; inactive = no such curve, though single readings can be large or run the other way. % is set by controls: 0 for no effect and ±100 for the full control effect.", "data": [{"target": "Progesterone receptor (Homo sapiens) (UniProt P06401)", "sequence (P06401 whole entry, looked up)": "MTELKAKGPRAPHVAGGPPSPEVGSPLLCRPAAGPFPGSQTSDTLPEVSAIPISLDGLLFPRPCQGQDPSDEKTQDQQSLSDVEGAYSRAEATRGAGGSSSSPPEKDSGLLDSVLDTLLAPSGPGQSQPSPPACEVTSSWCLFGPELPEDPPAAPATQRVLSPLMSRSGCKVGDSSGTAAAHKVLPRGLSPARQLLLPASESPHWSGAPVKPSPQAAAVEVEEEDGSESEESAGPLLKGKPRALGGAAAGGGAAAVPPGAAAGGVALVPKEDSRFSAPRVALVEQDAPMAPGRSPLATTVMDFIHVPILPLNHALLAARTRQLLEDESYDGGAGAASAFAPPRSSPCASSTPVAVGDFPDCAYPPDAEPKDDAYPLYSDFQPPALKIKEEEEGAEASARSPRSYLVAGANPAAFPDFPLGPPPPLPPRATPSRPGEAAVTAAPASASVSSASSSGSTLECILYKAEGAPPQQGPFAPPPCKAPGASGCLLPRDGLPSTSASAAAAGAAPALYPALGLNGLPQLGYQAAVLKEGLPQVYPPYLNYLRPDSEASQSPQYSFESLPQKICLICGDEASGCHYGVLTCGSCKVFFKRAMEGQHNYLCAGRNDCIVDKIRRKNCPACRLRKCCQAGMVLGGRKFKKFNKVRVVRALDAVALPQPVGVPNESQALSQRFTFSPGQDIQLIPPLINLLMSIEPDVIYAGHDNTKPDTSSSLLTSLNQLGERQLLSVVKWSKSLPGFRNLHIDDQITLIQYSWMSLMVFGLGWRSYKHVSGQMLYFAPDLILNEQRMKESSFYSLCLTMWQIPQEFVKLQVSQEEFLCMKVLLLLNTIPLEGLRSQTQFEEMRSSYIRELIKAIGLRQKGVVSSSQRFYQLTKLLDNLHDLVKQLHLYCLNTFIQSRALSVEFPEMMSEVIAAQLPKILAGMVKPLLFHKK", "assay": "qHTS assay to identify small molecule agonists of the progesterone receptor (PR) signaling pathway (AID 1346784; calls by dose curve; note: nearly all actives have a fitted effect of over 30% in size)", "details": "PR-UAS-bla HEK293T, beta-lactamase FRET ratio, 16 h; series mostly up to 92.4 µM; activation: at the top concentration", "how_it_was_run": "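Compounds were tested for PR agonism in HEK 293T cells bearing a beta-lactamase gene under UAS control. Treatment lasted 16 hr at 37C; signal came from fluorescence of a FRET substrate.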", "values": [{"smiles": "CC1COc2c(N3CCN(C)CC3)c(F)cc3c(=O)c(C(=O)O)cn1c23", "note": "(stereo not drawn)", "activation": "2.76% [at 42.5 µM]"}, {"smiles": "CCc1ccc(C(c2ccc(CC)cc2)C(Cl)Cl)cc1", "Potency": "inactive"}, {"smiles": "O=C(O)CP(=O)(O)O", "activation": "-0.126% [at 42.5 µM]"}, {"smiles": "CCn1cc(C(=O)O)c(=O)c2cc(F)c(N3CCNC(C)C3)c(F)c21", "note": "(stereo not drawn)", "activation": "-0.16% [at 42.5 µM]"}, {"smiles": "NC(N)=Nc1nc(CSCC/C(N)=N/S(N)(=O)=O)cs1", "Potency": "inactive"}, {"smiles": "NCCO", "Potency": "inactive"}, {"smiles": "O=C(O)c1cn(-c2ccc(F)cc2)c2cc(N3CCNCC3)c(F)cc2c1=O", "Potency": "inactive"}, {"smiles": "CCCCC/C=C/CC1CC(=O)OC1=O", "note": "(stereo not drawn)", "activation": "-1.74%"}, {"smiles": "CCCC(=O)c1ccccc1", "activation": "0.169%"}, {"smiles": "Cc1cc(C2(c3cc(C)c(O)cc3C)OS(=O)(=O)c3ccccc32)c(C)cc1O", "Potency": "inactive"}, {"smiles": "O=C(OCc1ccccc1)c1ccc(O)cc1", "activation": "0.623% [at 42.5 µM]"}, {"smiles": "CCC(C)(Oc1ccc(C2(c3ccc(OC(C)(CC)C(=O)O)cc3)CCCCC2)cc1)C(=O)O", "note": "(stereo not drawn)", "activation": "1.42% [at 42.5 µM]"}, {"smiles": "CCc1cc(C(C)(C)C)c(O)c(C(C)(C)C)c1", "activation": "2.25%"}, {"smiles": "CC(=O)CC(C)=O", "activation": "-0.567%"}, {"smiles": "NCCCCCC(=O)O", "activation": "-0.354% [at 42.5 µM]"}, {"smiles": "NNCCc1ccccc1", "Potency": "inactive"}, {"smiles": "O=C(Oc1ccccc1)c1ccccc1O", "Potency": "inactive"}, {"smiles": "NC(N)=NC(=O)Cc1c(Cl)cccc1Cl", "activation": "1.71% [at 42.5 µM]"}, {"smiles": "CC1=CC(=O)c2ccccc2C1=O", "activation": "-27.3%"}, {"smiles": "COc1cc(C(=S)N2CCOCC2)ccc1O", "activation": "-1.61% [at 42.5 µM]"}, {"smiles": "CCCNC(C)C(=O)Nc1ccccc1C", "note": "(stereo not drawn)", "activation": "1.11% [at 42.5 µM]"}, {"smiles": "NC(Cc1ccc(Cl)cc1)C(=O)O", "note": "(stereo not drawn)", "activation": "-4.74% [at 0.349 µM]"}, {"smiles": "O=C1CC2(CCCC2)CC(=O)N1CCCCN1CCN(c2ncccn2)CC1", "Potency": "inactive"}, {"smiles": "Cc1ccc(-c2cc(C(F)(F)F)nn2-c2ccc(S(N)(=O)=O)cc2)cc1", "activation": "-0.427% [at 42.5 µM]"}, {"smiles": "CC(=O)CC(=O)Nc1ccc2[nH]c(=O)[nH]c2c1", "activation": "-0.647%"}, {"smiles": "c1ccc2cc3c(ccc4ccccc43)cc2c1", "Potency": "inactive"}, {"smiles": "Cc1c(O)cccc1C(=O)N[C@@H](CSc1ccccc1)[C@H](O)CN1C[C@H]2CCCC[C@H]2C[C@H]1C(=O)NC(C)(C)C", "activation": "-7.98% [at 42.5 µM]"}, {"smiles": "O=C(O)c1cccc(C(=O)O)c1", "Potency": "inactive"}, {"smiles": "CCN1CCCC1CNC(=O)c1cc(S(=O)(=O)CC)c(N)cc1OC", "note": "(stereo not drawn)", "activation": "-2.28% [at 42.5 µM]"}, {"smiles": "CCC[C@H](N[C@@H](C)C(=O)N1[C@H](C(=O)O)C[C@@H]2CCCC[C@@H]21)C(=O)OCC", "Potency": "inactive"}, {"smiles": "CC(C)(C)NCC(O)c1cc(O)cc(O)c1", "note": "(stereo not drawn)", "activation": "1.16% [at 42.5 µM]"}]}, {"target": "Progesterone receptor (Homo sapiens) (UniProt P06401)", "assay": "qHTS assay to identify small molecule antagonists of the progesterone receptor (PR) signaling pathway (AID 1346795; active = well fitted inhibition curve with a large enough effect in the signal ratio in the repeat runs, not every such curve was filed as active; the % refers to the signal ratio; note: potency is the fitted concentration of half-maximal effect)", "details": "PR-UAS-bla HEK293T, beta-lactamase FRET ratio, 16 h; series mostly up to 92.4 µM; activity change, negative = inhibition: at the top concentration", "how_it_was_run": "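In HEK293T cells bearing the PR-UAS-bla reporter, compound effects on promegestone-driven (1 nM) beta-lactamase expression are assessed after 16 hr using a fluorescent FRET substrate incubated 2 hr at room temperature.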", "values": [{"smiles": "CCn1cc(C(=O)O)c(=O)c2cc(F)c(N3CCNC(C)C3)c(F)c21", "note": "(stereo not drawn)", "activity change, negative = inhibition": "0.278% [at 42.5 µM]"}, {"smiles": "NCCO", "activity change, negative = inhibition": "-2.57%"}, {"smiles": "Cc1cc(C2(c3cc(C)c(O)cc3C)OS(=O)(=O)c3ccccc32)c(C)cc1O", "Potency": "61.1 µM (active)"}, {"smiles": "CCC(C)(Oc1ccc(C2(c3ccc(OC(C)(CC)C(=O)O)cc3)CCCCC2)cc1)C(=O)O", "note": "(stereo not drawn)", "activity change, negative = inhibition": "8.47% [at 42.5 µM]"}, {"smiles": "CCc1cc(C(C)(C)C)c(O)c(C(C)(C)C)c1", "Potency": "inactive"}, {"smiles": "NCCCCCC(=O)O", "activity change, negative = inhibition": "8.2% [at 42.5 µM]"}, {"smiles": "Nc1nc2ccccc2[nH]1", "activity change, negative = inhibition": "1.45%"}, {"smiles": "NC(N)=NC(=O)Cc1c(Cl)cccc1Cl", "activity change, negative = inhibition": "5.13% [at 42.5 µM]"}, {"smiles": "COc1cc(C(=S)N2CCOCC2)ccc1O", "activity change, negative = inhibition": "8.54% [at 42.5 µM]"}, {"smiles": "NC(Cc1ccc(Cl)cc1)C(=O)O", "note": "(stereo not drawn)", "activity change, negative = inhibition": "-0.261% [at 0.348 µM]"}, {"smiles": "O=C1CC2(CCCC2)CC(=O)N1CCCCN1CCN(c2ncccn2)CC1", "activity change, negative = inhibition": "2.05% [at 42.5 µM]"}, {"smiles": "CC(=O)CC(=O)Nc1ccc2[nH]c(=O)[nH]c2c1", "activity change, negative = inhibition": "-0.0937%"}, {"smiles": "CCC[C@H](N[C@@H](C)C(=O)N1[C@H](C(=O)O)C[C@@H]2CCCC[C@@H]21)C(=O)OCC", "Potency": "inactive"}]}, {"test_system": "not listed separately", "assay": "qHTS assay to identify small molecule antagonists of the progesterone receptor (PR) signaling pathway - cell viability counter screen (AID 1346798); note: nearly all actives have a fitted effect of over 50% in size; note: potency is the fitted concentration of half-maximal effect", "details": "PR-UAS-bla HEK293T viability, CellTiter-Glo luminescence, 16 h; series mostly up to 92.4 µM; activity change, negative = cytotoxicity: at the top concentration", "how_it_was_run": "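Following a 4 hr attachment, PR-UAS-bla HEK293T cells in charcoal-stripped FBS medium were exposed to compounds with R5020 for 16 hr; CellTiter-Glo was added and luminescence read after 30 min at room temperature.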", "values": [{"smiles": "CC1COc2c(N3CCN(C)CC3)c(F)cc3c(=O)c(C(=O)O)cn1c23", "note": "(stereo not drawn)", "activity change, negative = cytotoxicity": "7.22% [at 42.5 µM]"}, {"smiles": "CCc1ccc(C(c2ccc(CC)cc2)C(Cl)Cl)cc1", "Potency": "inactive"}, {"smiles": "O=C(O)CP(=O)(O)O", "activity change, negative = cytotoxicity": "-9.06% [at 42.5 µM]"}, {"smiles": "CCn1cc(C(=O)O)c(=O)c2cc(F)c(N3CCNC(C)C3)c(F)c21", "note": "(stereo not drawn)", "activity change, negative = cytotoxicity": "3.17% [at 42.5 µM]"}, {"smiles": "c1ccc2c(c1)-c1cccc3c1c-2cc1ccccc13", "Potency": "inactive"}, {"smiles": "NC(N)=Nc1nc(CSCC/C(N)=N/S(N)(=O)=O)cs1", "Potency": "inactive"}, {"smiles": "NCCO", "activity change, negative = cytotoxicity": "15.5%"}, {"smiles": "CCCCCCCCCCCCCC[P+](CCCC)(CCCC)CCCC", "Potency": "30.5 µM (active) and 54.5 µM (active)"}, {"smiles": "O=C(O)c1cn(-c2ccc(F)cc2)c2cc(N3CCNCC3)c(F)cc2c1=O", "Potency": "inactive"}, {"smiles": "CCCCC/C=C/CC1CC(=O)OC1=O", "note": "(stereo not drawn)", "activity change, negative = cytotoxicity": "1.04%"}, {"smiles": "CCCC(=O)c1ccccc1", "activity change, negative = cytotoxicity": "-23.3%"}, {"smiles": "O=C(OCc1ccccc1)c1ccc(O)cc1", "Potency": "inactive"}, {"smiles": "CCC(C)(Oc1ccc(C2(c3ccc(OC(C)(CC)C(=O)O)cc3)CCCCC2)cc1)C(=O)O", "note": "(stereo not drawn)", "activity change, negative = cytotoxicity": "9.54% [at 42.5 µM]"}, {"smiles": "CCc1cc(C(C)(C)C)c(O)c(C(C)(C)C)c1", "Potency": "inactive"}, {"smiles": "CC(=O)CC(C)=O", "activity change, negative = cytotoxicity": "-3.79%"}, {"smiles": "NCCCCCC(=O)O", "activity change, negative = cytotoxicity": "11% [at 42.5 µM]"}, {"smiles": "NNCCc1ccccc1", "activity change, negative = cytotoxicity": "-18.4% [at 42.5 µM]"}, {"smiles": "Nc1nc2ccccc2[nH]1", "Potency": "inactive"}, {"smiles": "O=C(Oc1ccccc1)c1ccccc1O", "Potency": "inactive"}, {"smiles": "NC(N)=NC(=O)Cc1c(Cl)cccc1Cl", "activity change, negative = cytotoxicity": "-21.7% [at 42.5 µM]"}, {"smiles": "CC1=CC(=O)c2ccccc2C1=O", "activity change, negative = cytotoxicity": "2.51% [at 42.5 µM]"}, {"smiles": "COc1cc(C(=S)N2CCOCC2)ccc1O", "activity change, negative = cytotoxicity": "5.17% [at 42.5 µM]"}, {"smiles": "CCCNC(C)C(=O)Nc1ccccc1C", "note": "(stereo not drawn)", "activity change, negative = cytotoxicity": "0.0571% [at 42.5 µM]"}, {"smiles": "NC(Cc1ccc(Cl)cc1)C(=O)O", "note": "(stereo not drawn)", "activity change, negative = cytotoxicity": "-9.96% [at 0.348 µM]"}, {"smiles": "O=C1CC2(CCCC2)CC(=O)N1CCCCN1CCN(c2ncccn2)CC1", "activity change, negative = cytotoxicity": "-12.2% [at 42.5 µM]"}, {"smiles": "Cc1ccc(-c2cc(C(F)(F)F)nn2-c2ccc(S(N)(=O)=O)cc2)cc1", "activity change, negative = cytotoxicity": "22.4% [at 42.5 µM]"}, {"smiles": "CC(=O)CC(=O)Nc1ccc2[nH]c(=O)[nH]c2c1", "activity change, negative = cytotoxicity": "-0.428%"}, {"smiles": "c1ccc2cc3c(ccc4ccccc43)cc2c1", "Potency": "inactive"}, {"smiles": "Cc1c(O)cccc1C(=O)N[C@@H](CSc1ccccc1)[C@H](O)CN1C[C@H]2CCCC[C@H]2C[C@H]1C(=O)NC(C)(C)C", "Potency": "29.8 µM (active)"}, {"smiles": "O=C(O)c1cccc(C(=O)O)c1", "activity change, negative = cytotoxicity": "-5.94%"}, {"smiles": "CCN1CCCC1CNC(=O)c1cc(S(=O)(=O)CC)c(N)cc1OC", "note": "(stereo not drawn)", "activity change, negative = cytotoxicity": "-8.72% [at 42.5 µM]"}, {"smiles": "CCC[C@H](N[C@@H](C)C(=O)N1[C@H](C(=O)O)C[C@@H]2CCCC[C@@H]21)C(=O)OCC", "Potency": "inactive"}, {"smiles": "CCCCCCCCCCCCc1ccccc1O", "Potency": "38.6 µM (active)"}, {"smiles": "CC(C)(C)NCC(O)c1cc(O)cc(O)c1", "note": "(stereo not drawn)", "activity change, negative = cytotoxicity": "-9.86% [at 42.5 µM]"}]}]}
